Consider seven compounds from PubChem BioAssay (NCATS).

Unmarked numbers belong to inactive results. Inconclusive results are not listed. The source made the active and inactive calls. Unless noted, calls follow the shape of the dose curve; as a rule, active = well fitted curve in either direction with a large enough effect (not every such curve was filed as active); inconclusive = small, poorly fitted or top-dose-only effect, or another doubt; inactive = flat fitted curve, though single readings scatter. Where only a bound is given, the exact number is not on record here.

Test [1] is described as follows: AP1 Signaling Pathway (AID 357).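 Also: ME-180 reporter cells stimulated with EGF at its EC50 level; % is scaled to controls: 0 for no effect and ±100 for the full control effect.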 To be noted: ME-180 AP-1-bla reporter, EGF-induced, beta-lactamase ratio, 5 h; at 7.69 µM (top of the series) unless noted. The procedure, abridged: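 In this screen, ME-180 cells in Opti-MEM with 0.5% dialyzed FBS received EC50 EGF and compound titrations for 5 h. AP-1 reporter beta-lactamase was detected via CCF4 ratio, giving AC50 for positive and negative modulators.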

Test [2] deals with Cytochrome P450 1A2 (Homo sapiens) (UniProt P05177). The test is described as follows: p450-cyp1a2 (AID 410; calls by dose curve; also: potency is read from the fitted curve at half-maximal effect;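 as to activity change, negative = inhibition: -100% = full effect of reference inhibitor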). An outline of the steps: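 Luminescent demethylation readout: Luciferin-ME (100uM, equal to Km) turned over by 20nM CYP1A2 for 60 min at room temperature after NADPH regeneration addition, following 10 min compound preincubation. Normalization used 57 uM furafylline as full inhibition.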
Chain of Cytochrome P450 1A2 (Homo sapiens) (P05177 whole entry, looked up): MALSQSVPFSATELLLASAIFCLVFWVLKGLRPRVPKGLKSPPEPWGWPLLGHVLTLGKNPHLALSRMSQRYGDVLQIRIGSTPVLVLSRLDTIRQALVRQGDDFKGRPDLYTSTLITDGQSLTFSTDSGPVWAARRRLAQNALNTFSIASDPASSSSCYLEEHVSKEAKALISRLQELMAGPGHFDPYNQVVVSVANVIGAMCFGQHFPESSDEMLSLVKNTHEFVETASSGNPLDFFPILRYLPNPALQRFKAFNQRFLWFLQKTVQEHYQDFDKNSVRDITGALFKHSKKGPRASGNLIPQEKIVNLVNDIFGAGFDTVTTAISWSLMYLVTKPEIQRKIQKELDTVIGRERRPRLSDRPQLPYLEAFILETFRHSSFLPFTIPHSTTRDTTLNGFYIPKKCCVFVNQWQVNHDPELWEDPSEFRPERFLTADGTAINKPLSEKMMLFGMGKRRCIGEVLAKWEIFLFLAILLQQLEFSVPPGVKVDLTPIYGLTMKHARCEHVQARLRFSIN

The nature of test [3]: NFAT Signaling Pathway (AID 444).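 Also: carbachol stimulus at about its EC50 of 1 µM final; % is scaled to controls: 0 for no effect and ±100 for the full control effect.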 The conditions noted are these: Jurkat NFAT-bla M1, carbachol, beta-lactamase ratio, 5 h; at 7.69 µM (top of the series) unless noted. An outline of the steps:
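Read-out: CCF4 FRET ratio (460 nm/530 nm) after 1 h RT dye loading, used for %activity and AC50 from titration series. Cells: Jurkat NFAT-β-lactamase/M1 line, treated with compound plus 1 uM carbachol for 5 h, 37 °C.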

A short description of test [4]: Stat Signaling Pathway (AID 446).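 Also: ME-180 cervical cancer cells given 40 pM IL-6 alongside compound; SIE-controlled beta-lactamase reporter measured as 460/530 nm FRET emission ratio; % is scaled to controls: 0 for no effect and ±100 for the full control effect.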 To be noted: ME-180 (cervical carcinoma) SIE beta-lactamase reporter, IL-6 stimulated, 5 h; at 7.69 µM (top of the series) unless noted. An outline of the steps: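 Emission at 460 and 530 nm (excitation 405 nm) reports SIE-controlled beta-lactamase in ME-180 cells. Cells received compound with 40 pM IL-6 for 5 hrs at 37 C; data scaled between 300 pM IL-6 and 125 nM JAK-inhibitor controls.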

Test [5] deals with Glucocorticoid receptor (Homo sapiens) (UniProt P04150). The test is described as follows: GR-GFP Redistribution (AID 450;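 active = compounds whose dose series gives a full or clear partial fitted curve of increased nuclear translocation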; also: potency is read from the fitted curve at half-maximal effect). To be noted: U2OS GR-GFP nuclear translocation, laser cytometry, 2 h.
Chain of Glucocorticoid receptor (Homo sapiens) (P04150 whole entry, looked up, the tested form may be a part): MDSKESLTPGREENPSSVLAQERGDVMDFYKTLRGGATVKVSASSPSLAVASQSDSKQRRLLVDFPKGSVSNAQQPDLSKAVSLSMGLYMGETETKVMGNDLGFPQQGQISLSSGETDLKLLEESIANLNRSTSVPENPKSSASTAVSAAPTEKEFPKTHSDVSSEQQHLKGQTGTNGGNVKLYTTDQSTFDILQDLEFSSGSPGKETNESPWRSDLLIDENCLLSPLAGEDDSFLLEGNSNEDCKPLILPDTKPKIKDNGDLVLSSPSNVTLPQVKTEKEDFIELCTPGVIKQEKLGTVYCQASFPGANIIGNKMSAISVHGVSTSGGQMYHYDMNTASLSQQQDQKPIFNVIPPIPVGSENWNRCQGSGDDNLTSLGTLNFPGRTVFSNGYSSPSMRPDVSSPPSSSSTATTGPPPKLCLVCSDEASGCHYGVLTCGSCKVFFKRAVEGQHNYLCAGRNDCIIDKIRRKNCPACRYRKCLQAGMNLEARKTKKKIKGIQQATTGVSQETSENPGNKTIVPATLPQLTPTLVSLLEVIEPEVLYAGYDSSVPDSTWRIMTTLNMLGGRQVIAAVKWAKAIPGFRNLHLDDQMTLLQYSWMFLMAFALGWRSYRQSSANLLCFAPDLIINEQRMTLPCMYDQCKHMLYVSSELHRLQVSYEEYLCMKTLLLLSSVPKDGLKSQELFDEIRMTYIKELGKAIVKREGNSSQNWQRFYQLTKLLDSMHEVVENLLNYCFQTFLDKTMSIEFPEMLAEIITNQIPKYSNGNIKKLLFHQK
Test [6] deals with Mitogen-activated protein kinase 10 (Mus musculus) (UniProt Q61831). The test is described as follows: JNK3 AlphaScreen Assay (AID 530).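 Also: kinase came from lysate of stimulated human HepG2 cells; signal reports phosphorylation of biotinylated GST-cJun 1-79 at Ser73 with 10 µM ATP; % is scaled to controls: 0 for no effect and ±100 for the full control effect.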 The procedure, abridged:
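qHTS titrations with 15 min compound pre-incubation before adding ATP (10 uM final). Read-out: AlphaScreen of Ser73-phosphorylated biotin-GST-cJun using HepG2 lysate JNK3 activated by IL-1β and TNFα.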

The target in test [7] is 3',5'-cyclic-AMP phosphodiesterase 4B (Homo sapiens) (UniProt Q07343). The test is described as follows: qHTS Assay for Inhibitors of PDE-IV (AID 607; active = well fitted activation curve with a large enough effect in the main read-out, with a control signal flat, not every such curve was filed as active; also: % of control where 0% means no effect). The procedure, abridged: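 The readout is membrane depolarisation from a cAMP-sensing CNG channel, detected with a potential dye at ex 535/em 590. Cells were HEK293-derived (endogenous PDE-IV) at 1000 cells/well, titrated up to 22.9 uM final.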
Chain of 3',5'-cyclic-AMP phosphodiesterase 4B (Homo sapiens) (Q07343 whole entry, looked up): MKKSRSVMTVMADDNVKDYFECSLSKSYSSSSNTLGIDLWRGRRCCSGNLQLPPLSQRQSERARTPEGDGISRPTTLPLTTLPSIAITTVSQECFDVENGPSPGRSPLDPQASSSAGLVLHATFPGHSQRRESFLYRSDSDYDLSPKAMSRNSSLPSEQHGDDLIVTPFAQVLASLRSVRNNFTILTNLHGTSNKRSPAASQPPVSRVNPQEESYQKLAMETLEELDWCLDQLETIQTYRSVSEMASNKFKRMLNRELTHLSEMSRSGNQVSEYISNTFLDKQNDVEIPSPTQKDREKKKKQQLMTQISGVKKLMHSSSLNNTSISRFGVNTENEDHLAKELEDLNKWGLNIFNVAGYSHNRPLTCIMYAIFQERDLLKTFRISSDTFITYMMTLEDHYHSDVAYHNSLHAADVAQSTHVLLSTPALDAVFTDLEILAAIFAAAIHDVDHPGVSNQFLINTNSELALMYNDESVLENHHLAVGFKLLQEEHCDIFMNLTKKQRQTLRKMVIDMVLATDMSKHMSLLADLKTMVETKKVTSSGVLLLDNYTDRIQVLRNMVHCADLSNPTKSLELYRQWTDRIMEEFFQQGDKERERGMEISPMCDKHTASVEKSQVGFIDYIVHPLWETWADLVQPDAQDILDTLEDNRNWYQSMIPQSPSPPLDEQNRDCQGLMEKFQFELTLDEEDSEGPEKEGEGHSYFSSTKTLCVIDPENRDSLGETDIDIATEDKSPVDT
A general note: Quantitative high-throughput screening tests each substance at several concentrations.

For test [8], the target named is Glucocorticoid receptor (Homo sapiens) (UniProt P04150). The test is described as follows: GR-EFC Redistribution (AID 451; calls by dose curve; also: potency is read from the fitted curve at half-maximal effect). To be noted: CHO-K1 GR-EFC translocation, beta-gal luminescence, 2 h. The procedure, abridged:
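Translocation of GR-ED fusion to nuclear EA restores b-gal, read by luminescence after 1 h room-temperature detection. Engineered CHO-K1 biosensor cells, 1,000/well, exposed 2 h at 37 C to titrations up to 46 uM final.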

Test [9] has as its target Guanine nucleotide-binding protein G(i) subunit alpha-1 (Homo sapiens) (UniProt P63096). The test is described as follows: qHTS Assay for Inhibitors of RGS12 GoLoco Motif Activity (Green Fluorophore) (AID 879; active = well fitted curve in the direction sought with a large enough effect; an effect the other way counts as inactive or inconclusive;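 also: 0% = labeled peptide with Gαi1 and full inhibition = labeled peptide alone without protein; negative values mean loss of peptide binding seen as reduced polarization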). An outline of the steps: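 A drop in FITC polarization marked displacement of the FITC-tagged RGS12 GoLoco peptide (10 nM) from Gαi1 (50 nM). Compounds were incubated 10 min at room temperature in Tris pH 7.5 buffer containing 150 mM NaCl, 0.1 mM GDP and 0.05% NP40; unlabeled peptide titration served as control.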

Test [10] can be described thus: qHTS Assay for Identification of Small Molecule Agonists for Thrombopoietin (TPO) Signaling Pathway (AID 917; active = well fitted curve in the direction sought with a large enough effect; an effect the other way counts as inactive or inconclusive; also: % is scaled to controls: 0 for no effect and ±100 for the full control effect). An outline of the steps:
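Human TPO receptor–transfected Ba/F3 cells (murine, IL-3-dependent) in IL-3-deficient medium; compounds plus TPO at EC50, 26 pM final; 24 hrs, 37 C; GpIIb-luciferase luminescence after 10 min RT detection.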

Test [11] deals with Muscarinic acetylcholine receptor M1 (Rattus norvegicus) (UniProt P08482). The test is described as follows: qHTS Assay for Antagonists of Acetylcholine Muscarinic M1 Receptor: Measurement of IP-One Response (AID 944; active = well fitted curve in the direction sought with a large enough effect; an effect the other way counts as inactive or inconclusive; also: nearly all actives have a fitted effect of over 75% in size). An outline of the steps:
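IP1 accumulation measured via TR-FRET between d2-IP1 and Eu-cryptate anti-IP1 antibody after carbachol (200 nM, EC80) stimulation for 30 min; rat M1-transfected CHO cells received compound 10 min before agonist.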

Test [12] concerns the target Pyruvate kinase (Leishmania mexicana) (UniProt Q27686). The test is described as follows: qHTS Validation Assay for Inhibitors of Leishmania Mexicana Pyruvate Kinase (AID 945; active = well fitted curve in the direction sought with a large enough effect; an effect the other way counts as inactive or inconclusive;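 also: 0% = DMSO only neutral control wells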). The procedure, abridged: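 An endpoint luciferase assay: 0.2 nM LmPYK E451W turns over 0.5 mM PEP with 0.1 mM ADP for 1 h at room temperature, pH 7.2, before PKLight addition. Values are normalized to DMSO-only wells.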

Test [13] addresses Pyruvate kinase PKM (Homo sapiens) (UniProt P14618). The test is described as follows: qHTS Assay for Activators of Human Muscle Pyruvate Kinase (AID 954; active = well fitted curve in the direction sought with a large enough effect, not every such curve was filed as active;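 also: 0% = uninhibited enzyme and -100% = no enzyme or full thiadiazolimine inhibition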). The procedure, abridged: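 PKM2, human, >95% pure, 0.1 nM; PEP 0.5 mM (Km), ADP 0.1 mM; 50 mM imidazole pH 7.2, 50 mM KCl, 0.01% Tween 20, 0.05% BSA; 1 h RT; luciferase luminescence readout.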
The target in test [14] is Alpha-galactosidase A (Homo sapiens) (UniProt P06280). The test is described as follows: Counterscreen for Glucocerebrosidase Inhibitors: qHTS Assay for Human alpha-Galactosidase at pH 4.5 (AID 992; active = well fitted curve in the direction sought with a large enough effect; an effect the other way counts as inactive or inconclusive; also: 0% is about no effect). An outline of the steps:
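Fluorogenic 4-MU alpha-D-galactoside (80 uM) hydrolysis, 2 nM enzyme, pH 4.5 citrate buffer + 0.005% Tween-20; 20 min RT; NaOH/glycine pH 10 stop; Ex365/Em440. Compounds titrated 0.7 nM–77 uM; Hill-equation AC50.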
A general note: Counterscreens check selectivity or assay interference.

For test [15], the target named is alpha-glucosidase (Oryza sativa, rice) (UniProt Q653V4). The test is described as follows: Counterscreen for Glucocerebrosidase Inhibitors: qHTS Assay for Rice alpha-Glucosidase at pH 5.0 (AID 997; active = well fitted curve in the direction sought with a large enough effect; an effect the other way counts as inactive or inconclusive;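 also: 0% = full activity with enzyme and -100% = basal without enzyme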). The procedure, abridged: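 Endpoint fluorogenic assay at pH 5.0: compounds (0.7 nM to 77 uM) titrated against 4 nM rice enzyme and 400 uM 4-MU-alpha-glucoside for 20 min at room temperature; NaOH/glycine stop, read ex 365/em 440 nm, Hill-fitted AC50.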

Test [16] concerns the target Alpha-galactosidase (Coffea arabica) (UniProt Q42656). The test is described as follows: Counterscreen for Glucocerebrosidase Inhibitors: qHTS Assay for Coffee Bean alpha-Galactosidase at pH 5.9 (AID 998; active = well fitted curve in the direction sought with a large enough effect; an effect the other way counts as inactive or inconclusive;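 also: plate controls were uninhibited enzyme for no effect and no-enzyme basal signal for full effect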). The procedure, abridged:
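Fluorogenic 4-MU substrate hydrolysis, 80 uM substrate and 2 nM coffee bean alpha-galactosidase, pH 5.9 citrate buffer, 20 min at room temperature, then NaOH/glycine stop. Titration 0.7 nM–77 uM, normalized to no-enzyme and enzyme controls, AC50 via Hill equation.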

The target in test [17] is Cytochrome P450 2D6 (Homo sapiens) (UniProt P10635). The test is described as follows: qHTS Assay for Inhibitors and Substrates of Cytochrome P450 2D6 (AID 891; active = well fitted curve in the direction sought with a large enough effect; an effect the other way counts as inactive or inconclusive; also: nearly all actives have a fitted effect of over 60% in size; also: potency is read from the fitted curve at half-maximal effect). The procedure, abridged: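 Luminescent read-out of luciferin formed by 5 nM human CYP2D6 demethylating 30 uM Luciferin-ME EGE (Km level) over 60 min at room temperature after NADPH regeneration addition. Data normalized to full inhibition by 1.43 uM quinidine.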
Chain of Cytochrome P450 2D6 (Homo sapiens) (P10635 whole entry, looked up): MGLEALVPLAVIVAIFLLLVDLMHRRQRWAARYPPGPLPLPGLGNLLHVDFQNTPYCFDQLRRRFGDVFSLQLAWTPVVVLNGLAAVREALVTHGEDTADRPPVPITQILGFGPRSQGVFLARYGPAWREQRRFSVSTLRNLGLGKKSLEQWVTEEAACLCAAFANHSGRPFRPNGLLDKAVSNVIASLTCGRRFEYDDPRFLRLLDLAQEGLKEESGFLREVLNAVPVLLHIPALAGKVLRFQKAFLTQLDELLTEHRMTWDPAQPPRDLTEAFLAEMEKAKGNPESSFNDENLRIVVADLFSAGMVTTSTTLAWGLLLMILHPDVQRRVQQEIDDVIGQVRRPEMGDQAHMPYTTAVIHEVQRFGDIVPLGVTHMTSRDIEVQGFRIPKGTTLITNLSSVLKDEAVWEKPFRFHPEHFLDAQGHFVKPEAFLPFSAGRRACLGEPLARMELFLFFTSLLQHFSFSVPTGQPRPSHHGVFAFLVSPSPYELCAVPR

Test [18] has as its target Cytochrome P450 2C19 (Homo sapiens) (UniProt P33261). The test is described as follows: qHTS Assay for Inhibitors and Substrates of Cytochrome P450 2C19 (AID 899; active = well fitted curve in the direction sought with a large enough effect; an effect the other way counts as inactive or inconclusive; also: % is scaled to controls: 0 for no effect and ±100 for the full control effect; nearly all actives have a fitted effect of over 60% in size). The procedure, abridged: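 Reactions contain 5nM enzyme, 10uM Luciferin-H EGE (KM) and 50mM KPO4; compound preincubates 10 min at 37C, NADPH regeneration starts turnover for 60 min. Luminescence after detection reagent gives activity.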

Chain of Pyruvate kinase PKM (Homo sapiens) (P14618 whole entry, looked up): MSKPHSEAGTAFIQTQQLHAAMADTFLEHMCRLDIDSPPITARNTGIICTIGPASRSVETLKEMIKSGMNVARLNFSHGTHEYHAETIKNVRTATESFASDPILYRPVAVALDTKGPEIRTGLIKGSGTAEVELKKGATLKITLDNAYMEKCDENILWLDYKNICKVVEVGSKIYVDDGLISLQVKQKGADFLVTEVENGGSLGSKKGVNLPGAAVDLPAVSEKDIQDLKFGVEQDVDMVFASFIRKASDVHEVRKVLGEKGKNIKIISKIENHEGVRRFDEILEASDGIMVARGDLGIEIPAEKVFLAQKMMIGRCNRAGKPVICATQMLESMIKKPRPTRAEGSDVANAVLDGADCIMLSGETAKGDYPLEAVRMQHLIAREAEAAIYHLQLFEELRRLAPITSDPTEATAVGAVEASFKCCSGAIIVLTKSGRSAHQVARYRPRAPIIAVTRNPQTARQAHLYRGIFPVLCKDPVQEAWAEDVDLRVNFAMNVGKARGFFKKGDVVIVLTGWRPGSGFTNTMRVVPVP
Chain of Guanine nucleotide-binding protein G(i) subunit alpha-1 (Homo sapiens) (P63096 whole entry, looked up): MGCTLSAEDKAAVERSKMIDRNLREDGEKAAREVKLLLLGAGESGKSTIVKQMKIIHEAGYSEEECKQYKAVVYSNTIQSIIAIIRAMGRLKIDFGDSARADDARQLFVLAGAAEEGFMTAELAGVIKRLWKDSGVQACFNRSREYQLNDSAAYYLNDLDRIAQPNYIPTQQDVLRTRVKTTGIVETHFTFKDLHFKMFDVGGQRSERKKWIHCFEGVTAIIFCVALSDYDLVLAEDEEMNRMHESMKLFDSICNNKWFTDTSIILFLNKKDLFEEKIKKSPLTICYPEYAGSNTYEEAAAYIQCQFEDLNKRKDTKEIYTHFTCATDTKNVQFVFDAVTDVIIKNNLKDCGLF
Chain of Pyruvate kinase (Leishmania mexicana) (Q27686 2-499 E452W): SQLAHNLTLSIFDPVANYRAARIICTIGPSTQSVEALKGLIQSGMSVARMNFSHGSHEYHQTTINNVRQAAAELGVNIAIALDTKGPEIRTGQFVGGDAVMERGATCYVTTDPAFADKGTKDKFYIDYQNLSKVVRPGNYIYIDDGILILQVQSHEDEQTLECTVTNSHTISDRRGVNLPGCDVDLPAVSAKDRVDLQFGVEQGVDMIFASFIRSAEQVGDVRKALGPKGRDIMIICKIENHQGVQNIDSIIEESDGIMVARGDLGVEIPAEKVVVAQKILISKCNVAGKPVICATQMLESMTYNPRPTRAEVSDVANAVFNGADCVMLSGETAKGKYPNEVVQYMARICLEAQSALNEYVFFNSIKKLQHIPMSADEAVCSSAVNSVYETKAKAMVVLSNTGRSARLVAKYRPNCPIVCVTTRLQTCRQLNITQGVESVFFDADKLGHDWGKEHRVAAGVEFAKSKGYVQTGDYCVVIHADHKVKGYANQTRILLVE
Chain of Alpha-galactosidase (Coffea arabica) (Q42656 whole entry, looked up): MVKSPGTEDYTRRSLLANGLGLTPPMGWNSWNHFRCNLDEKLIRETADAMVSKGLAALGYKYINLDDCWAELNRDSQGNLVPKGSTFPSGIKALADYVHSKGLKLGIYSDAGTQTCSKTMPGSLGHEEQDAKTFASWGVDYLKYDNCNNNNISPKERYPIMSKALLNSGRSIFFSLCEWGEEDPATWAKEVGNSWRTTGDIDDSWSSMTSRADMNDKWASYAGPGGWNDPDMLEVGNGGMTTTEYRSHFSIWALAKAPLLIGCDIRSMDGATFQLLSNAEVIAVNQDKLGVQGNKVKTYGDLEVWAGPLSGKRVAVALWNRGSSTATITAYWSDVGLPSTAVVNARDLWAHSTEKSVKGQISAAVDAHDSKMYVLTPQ
Chain of Alpha-galactosidase A (Homo sapiens) (P06280 whole entry, looked up): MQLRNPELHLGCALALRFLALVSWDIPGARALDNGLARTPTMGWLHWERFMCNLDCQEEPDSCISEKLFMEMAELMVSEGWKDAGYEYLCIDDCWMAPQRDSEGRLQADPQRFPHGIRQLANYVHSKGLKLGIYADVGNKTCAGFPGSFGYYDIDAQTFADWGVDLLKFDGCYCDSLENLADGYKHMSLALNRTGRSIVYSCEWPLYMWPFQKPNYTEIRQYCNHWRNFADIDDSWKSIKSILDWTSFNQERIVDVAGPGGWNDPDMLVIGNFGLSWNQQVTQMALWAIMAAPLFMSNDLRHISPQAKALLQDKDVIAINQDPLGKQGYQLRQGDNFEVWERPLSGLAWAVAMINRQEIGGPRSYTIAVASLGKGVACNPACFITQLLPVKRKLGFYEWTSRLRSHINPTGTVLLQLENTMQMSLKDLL

Take `C[C@]12CC[C@@H]3[C@H](CCC4=CC(=O)CC[C@]43C)[C@]1(O)CC[C@@]2(O)C(=O)CO`: the activity change, negative = inhibition in test [1] is -0.316%; in test [2], 4.8% [at 2.29 µM]; in [3] it was 5.17%; in test [6] it was 4.11% [at 11.4 µM]. In addition, the activity, negative = inhibition in [4] is -1.84%. The Potency in [5] was 0.822 µM (active). Further, the result in test [7] was inactive.
On to `CN1C[C@H](C(=O)N[C@@]2(C)O[C@@]3(O)[C@H]4CCCN4C(=O)[C@@H](Cc4ccccc4)N3C2=O)C=C2c3cccc4[nH]cc(c34)C[C@@H]21`, for which the activity change, negative = inhibition was 2.32% in test [1], -0.805% in test [3] and -2.44% [at 11.4 µM] in [6]. Further, the figures for the Potency in [2] and in [5] were 3.16 µM (active) and > 46 µM, respectively. In addition, the activity, negative = inhibition in [4] is 0.776%. Besides, the call in [7] was inactive.
`COc1cc2c(cc1OC)[C@@]13CCN4CC5=CCO[C@H](CC(=O)O)[C@@H]([C@H]1N2)[C@H]5C[C@H]43`: the activity change, negative = inhibition is -1.41% in test [1], 9.02% in test [3] and 4.42% [at 11.4 µM] in test [6]. Moreover, in test [2], the Potency result is “inactive”. Besides, in test [4], the activity, negative = inhibition was 1.37%. For the same compound, the Potency in test [5] was > 46 µM; in test [8], > 9.22 µM. For the same compound, the compound was classed as inactive in test [7].
With `NC[C@H](O)c1cc(O)c(O)cc1F`, the values for the activity change, negative = inhibition in test [1] and in [3] were -2.42% [at 38 µM] and 4.54% [at 38 µM], respectively. Besides, the Potency result in [2] and in [11] was “inactive” throughout. Also, in test [4], the activity, negative = inhibition was 10.9% [at 38 µM]. In addition, the Potency in test [5] and in test [8] was > 46 µM throughout. The compound was called inactive in test [7], in test [9], in test [10], in test [12], in test [13] and in test [14]. Also, the compound was classed as inactive in [15] and in [16].
In the case of `COc1ccc2c3c1O[C@@H]1C(=O)CC[C@@]4(O)[C@@H](C2)N(CC2CC2)CC[C@]314`, the activity change, negative = inhibition was -5.48% [at 38 µM] in test [1] and -9.4% [at 38 µM] in test [3]. Besides, the Potency entry in test [2], in test [6] and in test [11] was “inactive” throughout. Further, the activity, negative = inhibition in [4] is 4.82% [at 38 µM]. For the same compound, the Potency in [5] is > 46 µM; in test [8], > 46 µM; in [17], 5.01 µM (active). The outcome in test [7], in test [9], in [10], in test [12], in [13] and in [14] was inactive. Also, the call in test [15] and in test [16] was inactive.
With `CC(C)[C@@]1(NC(=O)[C@@H]2C=C3c4cccc5[nH]cc(c45)C[C@@H]3N(C)C2)O[C@]2(O)[C@H]3CCCN3C(=O)[C@H](Cc3ccccc3)N2C1=O`, the figures for the activity change, negative = inhibition in [1] and in test [3] were -14% [at 38 µM] and 4.28% [at 38 µM], respectively. The Potency was 10 µM (active) in test [2], > 46 µM in [5] and > 46 µM in test [8]. Further, the activity, negative = inhibition in [4] is 8.76% [at 38 µM]. Further, the Potency entry in [6], in [17] and in test [18] was “inactive” each time. Further, in test [7], the compound was called inactive.
`NCCc1c[nH]c2ccc(OC(=O)C(=O)O)cc12`: the activity change, negative = inhibition is 9.07% in test [1], 6.17% in [3] and 8.58% [at 11.4 µM] in [6]. Further, the results for the Potency in test [2], in [5] and in test [8] were 2.51 µM (active), > 46 µM and > 9.22 µM, respectively. For the same compound, the activity, negative = inhibition in test [4] is 10.1%. In addition, the call in test [7] was inactive.
